Data reported in the supplement of paper PMC11732987, “Enantioselective OTUD7B fragment discovery through chemoproteomics screening and high-throughput optimisation” (Communications Chemistry, 2025).

Legend:
Assay in all cases: log2 ratio of Biotin-Ahx-Ub-VS probe labelling (fragment/DMSO); higher = less target engagement (more negative = stronger competition), active = hit call of the paper (q ≤ 0.05, log2 ratio ≤ -1)
Conditions in all cases: compound concentration: 200 uM; treatment time: 3 h
ALG13 = biological target: T1, ALG13 (UniProt Q9NP73)
T1 sequence (whole entry): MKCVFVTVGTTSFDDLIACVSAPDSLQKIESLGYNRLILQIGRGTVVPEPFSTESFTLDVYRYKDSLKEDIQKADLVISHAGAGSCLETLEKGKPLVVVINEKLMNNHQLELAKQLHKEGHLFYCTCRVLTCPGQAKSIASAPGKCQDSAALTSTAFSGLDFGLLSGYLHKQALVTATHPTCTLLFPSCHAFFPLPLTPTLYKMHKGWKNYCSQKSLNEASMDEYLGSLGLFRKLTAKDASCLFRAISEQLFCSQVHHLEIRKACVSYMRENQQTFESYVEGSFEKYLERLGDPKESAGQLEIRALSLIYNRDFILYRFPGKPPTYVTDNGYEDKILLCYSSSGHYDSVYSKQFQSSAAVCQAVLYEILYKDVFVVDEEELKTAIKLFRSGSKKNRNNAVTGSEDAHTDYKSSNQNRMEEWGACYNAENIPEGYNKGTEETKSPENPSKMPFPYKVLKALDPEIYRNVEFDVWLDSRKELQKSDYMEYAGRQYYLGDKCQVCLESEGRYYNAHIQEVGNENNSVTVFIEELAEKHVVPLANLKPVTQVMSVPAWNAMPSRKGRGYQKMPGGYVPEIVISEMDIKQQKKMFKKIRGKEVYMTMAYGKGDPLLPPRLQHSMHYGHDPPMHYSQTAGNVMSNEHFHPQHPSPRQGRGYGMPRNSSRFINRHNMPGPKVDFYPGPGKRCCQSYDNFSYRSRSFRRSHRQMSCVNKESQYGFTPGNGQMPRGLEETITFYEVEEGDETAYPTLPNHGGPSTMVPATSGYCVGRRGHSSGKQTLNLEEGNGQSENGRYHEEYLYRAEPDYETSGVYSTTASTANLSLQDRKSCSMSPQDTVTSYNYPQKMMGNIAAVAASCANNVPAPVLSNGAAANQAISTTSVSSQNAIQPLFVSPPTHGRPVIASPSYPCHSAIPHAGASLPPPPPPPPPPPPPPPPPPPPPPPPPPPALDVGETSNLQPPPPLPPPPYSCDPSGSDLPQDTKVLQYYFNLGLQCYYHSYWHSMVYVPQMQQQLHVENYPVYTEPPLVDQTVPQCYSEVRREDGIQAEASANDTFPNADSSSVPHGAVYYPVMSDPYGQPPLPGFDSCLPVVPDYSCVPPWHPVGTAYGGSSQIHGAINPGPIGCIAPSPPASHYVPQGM
How it was run: (§1)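 Using Biotin-Ahx-Ub-VS at 0.5 µM final for 1 h, DUBs were labelled in HEK293T lysate (495 µg per sample) that had first been treated in triplicate with fragment at 200 µM or vehicle for 3 h. NeutrAvidin enrichment, LysC and trypsin digestion and diaPASEF LC-MS/MS followed. Spectronaut label-free quantities were global-median-normalised. Values are average log2 fragment/vehicle ratios by unpaired t-test, using proteins with ≥2 unique peptides.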

ATXN3 = ATXN3 (UniProt P54252)
Sequence of ATXN3 (P54252 whole entry): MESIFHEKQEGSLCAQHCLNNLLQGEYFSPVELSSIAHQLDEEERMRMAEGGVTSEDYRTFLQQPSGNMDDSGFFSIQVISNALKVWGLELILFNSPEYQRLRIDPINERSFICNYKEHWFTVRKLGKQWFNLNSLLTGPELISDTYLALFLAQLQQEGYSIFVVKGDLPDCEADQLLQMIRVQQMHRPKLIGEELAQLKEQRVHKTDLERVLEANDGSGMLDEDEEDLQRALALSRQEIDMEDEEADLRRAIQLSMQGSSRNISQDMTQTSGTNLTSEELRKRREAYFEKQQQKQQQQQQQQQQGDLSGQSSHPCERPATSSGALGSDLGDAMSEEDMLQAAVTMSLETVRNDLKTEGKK
How it was run: as §1

BAP1 = biological target: T2, BAP1 (UniProt Q92560)
T2 sequence (whole entry): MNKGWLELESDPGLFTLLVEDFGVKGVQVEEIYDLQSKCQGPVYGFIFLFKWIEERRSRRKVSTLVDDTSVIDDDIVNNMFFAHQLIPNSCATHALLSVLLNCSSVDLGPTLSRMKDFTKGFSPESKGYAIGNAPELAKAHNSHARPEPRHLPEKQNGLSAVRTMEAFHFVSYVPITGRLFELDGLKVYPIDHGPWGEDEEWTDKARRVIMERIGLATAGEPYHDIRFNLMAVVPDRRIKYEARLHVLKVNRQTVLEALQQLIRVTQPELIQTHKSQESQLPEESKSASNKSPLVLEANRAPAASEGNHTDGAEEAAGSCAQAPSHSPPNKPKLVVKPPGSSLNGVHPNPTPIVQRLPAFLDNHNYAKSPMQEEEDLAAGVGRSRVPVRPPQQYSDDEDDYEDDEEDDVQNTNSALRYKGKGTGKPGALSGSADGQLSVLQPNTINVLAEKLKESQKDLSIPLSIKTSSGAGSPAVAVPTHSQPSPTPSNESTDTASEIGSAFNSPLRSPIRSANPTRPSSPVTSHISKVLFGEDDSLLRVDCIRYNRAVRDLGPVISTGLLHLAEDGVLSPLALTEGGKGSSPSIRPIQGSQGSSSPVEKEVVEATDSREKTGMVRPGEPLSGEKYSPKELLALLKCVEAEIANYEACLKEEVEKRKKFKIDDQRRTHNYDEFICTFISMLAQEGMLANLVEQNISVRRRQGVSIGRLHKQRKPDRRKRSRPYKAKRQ
How it was run: as §1

EIF3F = EIF3F (UniProt O00303)
Sequence of EIF3F (O00303 whole entry): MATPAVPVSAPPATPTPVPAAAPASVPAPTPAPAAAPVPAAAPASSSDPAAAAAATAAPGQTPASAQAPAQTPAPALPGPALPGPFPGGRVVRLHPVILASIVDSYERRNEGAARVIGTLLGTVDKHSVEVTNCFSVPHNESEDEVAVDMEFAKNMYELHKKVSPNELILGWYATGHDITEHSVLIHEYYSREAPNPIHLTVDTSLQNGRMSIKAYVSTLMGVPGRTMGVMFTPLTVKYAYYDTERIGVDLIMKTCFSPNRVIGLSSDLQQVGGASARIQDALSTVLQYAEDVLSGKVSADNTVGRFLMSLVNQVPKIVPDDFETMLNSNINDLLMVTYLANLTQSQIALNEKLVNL
How it was run: as §1

EIF3H = EIF3H (UniProt O15372)
Sequence of EIF3H (O15372 whole entry): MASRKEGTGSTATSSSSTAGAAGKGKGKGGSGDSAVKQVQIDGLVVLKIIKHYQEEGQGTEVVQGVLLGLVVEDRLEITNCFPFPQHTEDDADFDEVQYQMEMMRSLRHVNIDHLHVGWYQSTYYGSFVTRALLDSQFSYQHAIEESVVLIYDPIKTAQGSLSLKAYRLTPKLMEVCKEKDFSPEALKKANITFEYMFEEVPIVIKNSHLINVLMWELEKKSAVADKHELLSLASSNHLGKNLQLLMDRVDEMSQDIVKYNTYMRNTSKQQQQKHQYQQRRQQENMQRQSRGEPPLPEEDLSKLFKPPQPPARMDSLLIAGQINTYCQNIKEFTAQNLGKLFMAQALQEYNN
How it was run: as §1

FAM105A = biological target: T3, FAM105A (UniProt Q9NUU6)
T3 sequence (whole entry): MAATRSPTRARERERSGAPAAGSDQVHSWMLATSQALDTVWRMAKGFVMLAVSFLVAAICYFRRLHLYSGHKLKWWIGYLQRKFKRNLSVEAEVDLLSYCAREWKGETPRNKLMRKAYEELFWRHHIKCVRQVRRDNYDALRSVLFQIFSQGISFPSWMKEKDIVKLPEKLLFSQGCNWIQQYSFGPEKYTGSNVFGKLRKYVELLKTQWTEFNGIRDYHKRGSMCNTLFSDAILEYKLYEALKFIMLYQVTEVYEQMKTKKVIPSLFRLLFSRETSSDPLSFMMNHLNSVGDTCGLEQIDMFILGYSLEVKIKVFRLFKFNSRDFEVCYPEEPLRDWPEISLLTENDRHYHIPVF
How it was run: as §1

OTUB1 = OTUB1 (UniProt Q96FW1)
Sequence of OTUB1 (Q96FW1 whole entry): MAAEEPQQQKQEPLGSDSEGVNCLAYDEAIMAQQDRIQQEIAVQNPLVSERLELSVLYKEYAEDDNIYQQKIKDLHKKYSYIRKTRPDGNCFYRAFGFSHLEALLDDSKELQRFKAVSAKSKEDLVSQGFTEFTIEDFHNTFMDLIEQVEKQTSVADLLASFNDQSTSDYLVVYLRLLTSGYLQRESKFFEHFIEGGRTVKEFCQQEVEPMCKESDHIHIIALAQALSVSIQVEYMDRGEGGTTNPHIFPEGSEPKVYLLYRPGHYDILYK
How it was run: as §1

OTUD4 = biological target: T4, OTUD4 (UniProt Q01804)
T4 sequence (whole entry): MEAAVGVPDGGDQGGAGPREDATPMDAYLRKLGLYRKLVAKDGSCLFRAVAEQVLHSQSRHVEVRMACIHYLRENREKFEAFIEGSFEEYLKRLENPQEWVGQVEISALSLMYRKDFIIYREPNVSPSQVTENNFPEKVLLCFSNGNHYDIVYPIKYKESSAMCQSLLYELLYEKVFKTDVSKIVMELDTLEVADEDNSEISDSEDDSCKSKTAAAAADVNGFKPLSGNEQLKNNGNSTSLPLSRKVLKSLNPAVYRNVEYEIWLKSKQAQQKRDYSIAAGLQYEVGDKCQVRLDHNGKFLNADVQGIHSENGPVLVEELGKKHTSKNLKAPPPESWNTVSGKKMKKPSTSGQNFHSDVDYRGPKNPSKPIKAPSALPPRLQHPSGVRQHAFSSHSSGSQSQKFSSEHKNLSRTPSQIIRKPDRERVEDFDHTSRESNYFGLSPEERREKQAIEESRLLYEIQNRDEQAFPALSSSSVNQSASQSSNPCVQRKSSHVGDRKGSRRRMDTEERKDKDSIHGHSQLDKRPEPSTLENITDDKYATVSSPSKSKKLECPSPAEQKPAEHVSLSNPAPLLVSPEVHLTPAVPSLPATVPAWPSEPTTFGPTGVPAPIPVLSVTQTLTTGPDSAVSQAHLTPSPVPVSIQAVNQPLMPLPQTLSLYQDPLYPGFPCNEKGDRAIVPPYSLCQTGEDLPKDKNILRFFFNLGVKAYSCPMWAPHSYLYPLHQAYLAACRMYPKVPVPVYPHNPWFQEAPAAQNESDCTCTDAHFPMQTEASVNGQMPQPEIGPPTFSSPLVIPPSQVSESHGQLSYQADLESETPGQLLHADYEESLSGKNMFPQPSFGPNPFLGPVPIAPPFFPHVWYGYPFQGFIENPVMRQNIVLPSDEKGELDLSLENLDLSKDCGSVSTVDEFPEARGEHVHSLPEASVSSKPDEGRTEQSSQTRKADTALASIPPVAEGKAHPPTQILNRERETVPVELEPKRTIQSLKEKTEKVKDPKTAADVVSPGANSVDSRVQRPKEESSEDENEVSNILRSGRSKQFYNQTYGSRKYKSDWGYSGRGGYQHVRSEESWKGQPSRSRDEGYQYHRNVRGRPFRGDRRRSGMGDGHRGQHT
How it was run: as §1

OTUD5 = biological target: T5, OTUD5 (UniProt Q96G74)
T5 sequence (whole entry): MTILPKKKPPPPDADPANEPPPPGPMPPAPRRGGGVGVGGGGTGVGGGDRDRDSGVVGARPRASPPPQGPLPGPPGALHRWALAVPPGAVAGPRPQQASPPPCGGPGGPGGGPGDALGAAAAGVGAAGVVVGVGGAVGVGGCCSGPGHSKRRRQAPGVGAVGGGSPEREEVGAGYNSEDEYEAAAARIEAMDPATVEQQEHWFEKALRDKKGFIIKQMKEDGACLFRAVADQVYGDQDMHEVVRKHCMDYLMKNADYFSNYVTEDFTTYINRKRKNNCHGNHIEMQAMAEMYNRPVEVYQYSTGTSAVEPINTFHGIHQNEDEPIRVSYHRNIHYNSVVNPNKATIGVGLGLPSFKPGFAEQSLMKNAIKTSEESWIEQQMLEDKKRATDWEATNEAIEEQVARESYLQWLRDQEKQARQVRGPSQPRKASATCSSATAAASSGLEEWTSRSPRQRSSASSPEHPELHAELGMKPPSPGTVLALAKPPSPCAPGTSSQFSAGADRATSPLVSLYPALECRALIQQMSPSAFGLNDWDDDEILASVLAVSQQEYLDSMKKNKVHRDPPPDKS
How it was run: as §1

Measured: log2 ratio of Biotin-Ahx-Ub-VS probe labelling

CCc1c[nH]c(CNC(=O)CCl)n1.Cl
inactive: ALG13 0.0285 | ATXN3 -0.421 | BAP1 -0.464 | EIF3F -1.13 | EIF3H 0.281 | FAM105A 0.0309 | OTUB1 -0.461 | OTUD4 -0.214 | OTUD5 -0.482
